Screening results (PubChem BioAssay)
Sampled rows, rich in hits. Any-hit rate of the full collection: about 5.3%.
Sfp PPTase inh = inhibitors of Bacillus subtilis Sfp phosphopantetheinyl transferase. Q9F4F7. Biochemical Sfp PPTase activity, qHTS. Potency, µM, actives largely listed as inhibitors. 3.5% of 310,000 active. AID 1490;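 further: the enzyme is Sfp with the accession as filed and its product quenches rhodamine fluorescence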
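With Hepes-Na pH 7.6 buffer containing 10 mM MgCl2, Sfp (15 nM) modified BHQ-2-YbbR (12.5 uM) using rhodamine-CoA (5 uM). Two reads 30 minutes apart at 525/598 nm yielded each well's rate.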
FBPA coupling cs = counter-screen for Giardia aldolase inhibitors: coupling enzyme system; coupling enzyme system counterscreen, AmpLite Red fluorescence; activity change, negative = inhibition, % at 58.2 µM, hits read low; 0.67% of 290,000 active; in the data active means activity change below about -30%
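Counterscreen lacking aldolase: glyceraldehyde-3-phosphate coupling-enzyme reagent preincubated 10 min at RT with compound (at 57.5 uM final), then substrate/coupling system with AmpLite Red added; fluorescence read at 525/598 nm after 20 min RT.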
Tau fibril FP = blocks human tau fibril formation measured by polarization; P10636; K18 P301L tau heparin fibrillization, Alexa594 FP, 6 h; Potency, µM (series often up to 57.7 µM), most hits filed as inhibitors; 0.39% of 280,000 active; AID 1468; further: nearly all actives have a fitted effect of over 55% in size
Target sequence (P10636 561-689 P618L limits assumed): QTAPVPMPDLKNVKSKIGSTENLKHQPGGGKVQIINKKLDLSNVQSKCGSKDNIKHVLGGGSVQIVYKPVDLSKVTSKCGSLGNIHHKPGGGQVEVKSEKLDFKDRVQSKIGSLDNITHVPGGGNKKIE
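Heparin (20 uM) drove fibril formation of recombinant tau K18 P301L, 15 uM unlabeled with 0.24 uM Alexa 594 label, for 6 hr at 37 C in 100 mM sodium acetate pH 7. Fluorescence polarization (555/632 nm) read 1 hr after 30 uM ThT.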
JMJD2E inh = inhibitors of human JMJD2E histone demethylase; B2RXH2; JMJD2E catalytic domain, FDH-coupled NADH fluorescence (FDH is formaldehyde dehydrogenase); Potency, µM (titrated, usually from 57.1 µM), usual class: inhibitors; 1.6% of 230,000 active; AID 2147; active means well fitted inhibition curve with a large enough effect, not every such curve was filed as active; inconclusive means small, poorly fitted or top-dose-only effect, or another doubt; inactive means no such curve, though single readings can be large or run the other way; further: nearly all actives have a fitted effect of over 50% in size
Target sequence (B2RXH2 1-337 limits assumed): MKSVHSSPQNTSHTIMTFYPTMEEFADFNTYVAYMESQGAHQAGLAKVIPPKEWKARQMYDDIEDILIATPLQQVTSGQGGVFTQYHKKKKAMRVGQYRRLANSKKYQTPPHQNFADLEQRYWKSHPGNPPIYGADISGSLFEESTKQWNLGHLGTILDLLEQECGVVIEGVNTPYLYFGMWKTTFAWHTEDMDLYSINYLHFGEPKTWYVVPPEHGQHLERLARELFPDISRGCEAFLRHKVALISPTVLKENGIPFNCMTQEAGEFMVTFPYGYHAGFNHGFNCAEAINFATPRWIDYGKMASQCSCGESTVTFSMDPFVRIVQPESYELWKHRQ
Tau fluor counter = counter-screen for tau fibril formation inhibitors | tau K18 P301L Alexa594 fluorescence, heparin fibrillization | Potency, µM (highest dose often 57.7 µM) | 0.93% of 280,000 active | AID 1463; further: nearly all actives have a fitted effect of over 55% in size
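Human tau K18 P301L (15 uM unlabeled, 0.24 uM Alexa 594-labeled) in 100 mM sodium acetate pH 7 with 20 uM heparin, 6 hr at 37 C. ThT 30 uM added, 1 hr ambient; Alexa 594 FP and total fluorescence read at 555/632 nm.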
Tau ThT inhib = tau fibrillization inhibition (ThT binding); Potency, µM (titrated, usually from 57.4 µM), most hits filed as inhibitors; P10636; 2.1% of 270,000 active; AID 1460; recombinant tau K18 P301L (four-repeat tau fragment), heparin-induced fibrillization, ThT fluorescence; further: nearly all actives have a fitted effect of over 55% in size
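In this qHTS, human K18 P301L tau is incubated with compound and heparin for 6 hr at 37 C, and Thioflavin T fluorescence then reports fibril load.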
Each line names hits and unclear results; the compound was inactive in the other large screens; [ ] = remark or other dose. Unless noted, the call rests on the fitted dose curve; in most records, active means well fitted curve in the direction sought with a large enough effect; inconclusive means small, poorly fitted or top-dose-only effect, or another doubt; inactive means no such curve, though single readings can be large; an effect the other way counts as inactive or inconclusive.

Cc1cc(C(=O)CCl)c(C)n1Cc1ccco1	Tau ThT inhib inconclusive
CC(O)C(NS(=O)(=O)c1ccc(Cl)cc1)C(=O)OCC(=O)c1c[nH]c2ccccc12 (centres undefined)	none
Cc1ccccc1Nc1c(-c2ccc(N3CCOCC3)cc2)nc2ccc(Br)cn12	Tau ThT inhib inconclusive (no result: Sfp PPTase inh, FBPA coupling cs, JMJD2E inh)
Cc1cccc(Cn2cccc2CNS(=O)(=O)c2ccccc2F)c1	none (no result: Sfp PPTase inh, FBPA coupling cs, JMJD2E inh)
O=C(OC1Cc2c(O)cc(O)cc2OC1c1cc(O)c(O)c(O)c1-c1c(C2Oc3cc(O)cc(O)c3CC2OC(=O)c2cc(O)c(O)c(O)c2)cc(O)c(O)c1O)c1cc(O)c(O)c(O)c1 (centres undefined)	Sfp PPTase inh 45µM, Tau fibril FP inconclusive, JMJD2E inh 11µM, Tau fluor counter 14µM[quencher], Tau ThT inhib 25µM
CCCCCCC1NC(C(=O)O)CS1 (centres undefined)	Sfp PPTase inh 44.7µM
COc1ccc(S(=O)(=O)N(CC(=O)N2CCC(C)CC2)c2ccc(C)cc2)cc1	none (no result: Sfp PPTase inh, FBPA coupling cs, JMJD2E inh)
CCNc1nc(NCC)nc(N/N=C/c2ccc(O)c(O)c2)n1	Sfp PPTase inh 50µM, JMJD2E inh 18µM, Tau fluor counter inconclusive, Tau ThT inhib inconclusive
CN1CCN(c2ncc3nc(-c4ccc(Cl)cc4)c(=O)n(Cc4ccc(F)cc4)c3n2)CC1	none (no result: Tau fibril FP, JMJD2E inh, Tau fluor counter, Tau ThT inhib)
CCCCCCCCCCCCC/C=C/[C@@H](O)[C@H](CO)NCCCCCCCC	JMJD2E inh inconclusive
Cc1ccccc1-c1noc(-c2cc(C(C)C)[nH]n2)n1	Tau ThT inhib inconclusive (no result: Sfp PPTase inh, FBPA coupling cs, JMJD2E inh)
CSCCC1(C(=O)O)NC(c2ccccc2O)C2C(=O)N(C(C)C)C(=O)C21 (centres undefined)	Sfp PPTase inh 79.4µM
COc1ccc(C(c2c(O)ccc3ccccc23)N2CCOCC2)c(OC)c1 (centres undefined)	JMJD2E inh inconclusive, Tau ThT inhib 11µM
COc1ccccc1C(=O)NNc1ncc(C)s1	Sfp PPTase inh 40µM (no result: Tau fibril FP, JMJD2E inh, Tau fluor counter, Tau ThT inhib)
COCCn1c(=O)c(-c2ccc(Cl)cc2)nc2cnc(Oc3cccc(Cl)c3)nc21	Sfp PPTase inh inconclusive (no result: Tau fibril FP, JMJD2E inh, Tau fluor counter, Tau ThT inhib)
CCN(CCO)c1ccc(N=Nc2cc(C)[nH]n2)cc1	Tau ThT inhib 10µM
CC(=O)OCCCNc1cc(Sc2ccc(Cl)cc2)c2nonc2c1[N+](=O)[O-]	Sfp PPTase inh 50µM, FBPA coupling cs -49, Tau fibril FP inconclusive, Tau fluor counter inconclusive, Tau ThT inhib 8.9µM
Cc1ccc(S(=O)(=O)NCC(=O)OCc2ccccc2Br)cc1	none
OC1(c2ccc(Cl)c(C(F)(F)F)c2)CCN(CCCC(c2ccc(F)cc2)c2ccc(F)cc2)CC1	Sfp PPTase inh inconclusive (no result: Tau fibril FP, JMJD2E inh, Tau fluor counter, Tau ThT inhib)
Nc1ccc(Cc2ccc(N)c(O)c2)cc1O	Tau fibril FP inconclusive, JMJD2E inh inconclusive, Tau fluor counter inconclusive, Tau ThT inhib 14µM
CCC(=O)NC(c1cccs1)c1cc([N+](=O)[O-])c2cccnc2c1O (centres undefined)	Sfp PPTase inh 7.08µM, JMJD2E inh inconclusive, Tau ThT inhib inconclusive
CC(C)N(C(C)C)S(=O)(=O)c1ccc(NN)nc1	Sfp PPTase inh 79µM, JMJD2E inh inconclusive, Tau fluor counter inconclusive, Tau ThT inhib inconclusive
CCCCOC(=O)n1c(=S)oc2cc(Cl)ccc21	Sfp PPTase inh 56µM
O=C(O)c1cc(N2N=C(C(F)(F)F)/C(=C/C=C/c3ccco3)C2=O)ccc1Cl	Sfp PPTase inh 22µM
Cc1occc1C(=O)NCCCCc1ccccc1	Sfp PPTase inh 18µM
Cc1ccc(/C=C/C(=O)N2CCN(c3ccc(F)cc3)CC2)o1	none
S=C1NCN(Cc2ccco2)CN1	none
O=C(O)C1C2CCC(O2)C1C(=O)Nc1ccc(O)cc1 (centres undefined)	Sfp PPTase inh inconclusive, FBPA coupling cs -36
N#Cc1ccccc1NC(=S)NC(=O)c1cccs1	Sfp PPTase inh 32µM (no result: Tau fibril FP, JMJD2E inh, Tau fluor counter, Tau ThT inhib)
CC#CCOC(=O)C1=CCCN(C)C1	none
Cn1c(=O)n(C)c2cc(N3CCOCC3)c(NC(=O)c3ccc(C(C)(C)C)cc3)cc21	Tau ThT inhib inconclusive (no result: Sfp PPTase inh, FBPA coupling cs, JMJD2E inh)
CCN1CCN(Cc2ccc(NC(=O)c3cc(NC(=O)c4cc5cccc(OC)c5o4)cc(OC)c3)cc2C(F)(F)F)CC1	Sfp PPTase inh 44.7µM, Tau fibril FP inconclusive, JMJD2E inh inconclusive, Tau fluor counter inconclusive
COc1ccccc1N1CCN(C(=O)CN2C(=O)COc3ccc(S(=O)(=O)N4CCCC4)cc32)CC1	none (no result: Sfp PPTase inh, FBPA coupling cs, JMJD2E inh)
